Screen size: about 380,000 compounds; about 170 (0.045%) were called active. A call without a number means that no potency is given here. Calls follow the shape of the dose curve; as a rule, active = well fitted inhibition curve with a large enough effect; inconclusive = small, poorly fitted or top-dose-only effect; inactive = no such curve, though single readings can be large or run the other way. Many of the other results were omitted from the sample, so actives are more common in it than they were.
Potency is read from the fitted curve at half-maximal effect.

This assay deals with Phosphoglycerate kinase, glycosomal (Trypanosoma brucei brucei) (UniProt P07378). The assay can be described thus: qHTS Assay to Find Inhibitors of Phosphoglycerate Kinase. Also: nearly all actives have a fitted effect of over 60% in size. The conditions noted are these: PGK/GAPDH coupled, Kinase-Glo luminescence, 60 min; series mostly up to 57.5 µM. The method in brief: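 Recombinant glycosomal PGK reaction used 1,3-bisphosphoglycerate generated in-well by GAPDH (100nM final) in 100mM TEA pH 7.6, 5mM MgCl2, 0.01% Tween-20. After 60 minutes at room temperature, ATP was read by Kinase-Glo Plus luminescence end-point.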
Chain of Phosphoglycerate kinase, glycosomal (Trypanosoma brucei brucei) (P07378 whole entry, looked up): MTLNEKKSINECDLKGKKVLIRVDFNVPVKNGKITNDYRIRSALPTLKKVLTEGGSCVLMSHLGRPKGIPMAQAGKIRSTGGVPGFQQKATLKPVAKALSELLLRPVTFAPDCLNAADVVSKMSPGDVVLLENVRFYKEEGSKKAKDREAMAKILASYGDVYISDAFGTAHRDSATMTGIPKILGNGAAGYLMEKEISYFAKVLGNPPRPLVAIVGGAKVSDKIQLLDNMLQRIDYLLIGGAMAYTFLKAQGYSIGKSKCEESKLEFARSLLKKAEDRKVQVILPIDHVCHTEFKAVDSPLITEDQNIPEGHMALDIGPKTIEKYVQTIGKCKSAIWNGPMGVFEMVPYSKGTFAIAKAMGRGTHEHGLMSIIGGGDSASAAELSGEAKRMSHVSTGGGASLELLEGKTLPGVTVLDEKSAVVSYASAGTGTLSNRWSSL
For orientation: In qHTS, concentration-response curves come from the screen itself.
As to `O=C(CCC(=O)N1CC2CCCN2c2ccccc21)NCc1ccccc1Cl` (stereo unspecified), the Potency result is “inactive”. For `Fc1ccc(-c2nn(-c3ccccc3Cl)c3c2cnc2ccccc23)cc1` the value was “inactive”; for `Cc1ccccc1OCc1ccc(-c2nc(C#N)c(N3CCCCC3)o2)o1`, “inactive”; for `Cc1c(CC(=O)N2CCN(C(=O)C3COc4ccccc4O3)CC2)c(=O)oc2c(O)c(O)ccc12` (stereo unspecified), 8.91 µM (active). The entry for `COc1ccc(-n2c(SCC(N)=O)nc3c(oc4ccccc43)c2=O)cc1` is “inactive”; for `Cc1ccc(CNC(=O)CCNS(=O)(=O)c2ccc3c(c2)oc(=O)n3C)cc1` it is “inactive”; for `Cc1ccc(-n2ncc3c(NCCCn4ccnc4)ncnc32)cc1Cl` it is “inactive”.

`Cc1ccc(OCCSc2nc(-c3cccs3)nc3cc(=O)[nH]n23)cc1Cl`: the Potency entry was “inactive”.

As for `O=C(OCc1cc(=O)n2nc(C3CC3)sc2n1)c1ccccc1Cl`, the Potency result is “inactive”. Take `COc1ccc(-n2c(=O)c3sc4ccccc4c3n(CC(=O)Nc3cccc(C)c3)c2=O)cc1`: the Potency entry is “inactive”. For `CC(C)Cn1c(=O)c2ccccc2n2c(CCC(=O)N3CCN(c4cccc(Cl)c4)CC3)nnc12` the value was “inactive”; for `CC(C)Cn1c(-c2ccc(S(=O)(=O)N3CCOCC3)cc2)csc1=Nc1cc(Cl)ccc1Cl`, “inactive”. For `COc1ccc(Cn2c(=O)c3oc4ccccc4c3n(CC(=O)Nc3ccc(F)cc3F)c2=O)cc1`, the Potency result is “inactive”. For the compound `CCCC(=O)Nc1cc(C(=O)NCc2ccc(OC)cc2)ccc1S(=O)(=O)c1ccc(Cl)cc1`, the Potency result is “inactive”. Take `COC(=O)c1ccccc1NC(=O)c1cc(-c2ccccc2O)no1`: the Potency entry is “inactive”.

For `COc1ccc(C2C(=O)N(C3CCCCCC3)CC(=O)N2CCc2ccc(Cl)cc2)cc1OC` (stereo unspecified), the Potency result was “inactive”. Consider `CC1=C(C(=O)OCC(C)C)C(c2ccc(OCc3ccccc3)cc2)N2C(=O)CCSC2=N1` (stereo unspecified), for which the Potency result is “inactive”. The entry for `CCCSc1nc2sc3c(c2c(=O)n1-c1cccc(Br)c1)CC(C)(C)OC3` is “inactive”; for `CCOc1ccc(NC(=O)Cn2cc(C(=O)c3ccc(C)cc3)c(=O)c3cc4c(cc32)OCCO4)cc1` it is “inactive”; for `O=C(C1CCCN(S(=O)(=O)c2cccc3nonc23)C1)N1CCN(c2ccccc2F)CC1` (stereo unspecified) it is “inactive”. In the case of `COc1ccc(Cn2ccc3nc(C)c(C(=O)Nc4ccc(C)c(F)c4)cc3c2=O)cc1`, the Potency result was “inactive”. For `COc1cc(CNC(=O)c2cc3n(n2)CCCN(Cc2cccc(F)c2)C3=O)cc(OC)c1OC` the value was “inactive”; for `Cc1ccc(-c2nc(Cn3c(=O)cc(-c4ccccc4)c4c(C)nn(C)c43)c(C)o2)cc1`, “inactive”; for `CCc1cnc2c(c1SCC(=O)N1CCC(C)CC1)c(=O)n(C)c(=O)n2C`, “inactive”. Take `Cc1ccccc1CSc1nc(-c2ccccc2)nc2c1Cc1c(CO)cnc(C)c1O2`: the Potency result is “inactive”. For `CC1=Nc2cc(C(=O)NCc3ccc(C)cc3)ccc2Sc2ccc(Cl)cc21`, the Potency entry is “inactive”. For `CCOc1ccccc1NC(=O)c1ccc2c(c1)CCN2S(=O)(=O)c1ccc(C)cc1` the value was “inactive”.

For `CC(=O)N1CCCc2cc(S(=O)(=O)N3CCC(C(=O)NCc4ccc(F)cc4)CC3)ccc21`, the Potency result was “inactive”. For `C/C=C(\C)C(=O)N1CC2(CC(c3cccc(NC(=O)CCCCC)c3)=NO2)C[C@@H]1C(N)=O` (stereo partly specified) the value was “inactive”; for `O=C(Nc1ccc(C(=O)OCc2cc(=O)n3nc(C4CC4)sc3n2)cc1)c1ccc(F)cc1`, “inactive”. The entry for `Cc1sc(C2C(C#N)=C(N)N(c3cccc(Cl)c3)C3=C2C(=O)CCC3)cc1CN1CCOCC1` (stereo unspecified) is “inactive”; for `COc1ccc(CCNS(=O)(=O)c2cc(-c3cc(C)no3)ccc2C)cc1OC` it is “inactive”. For `Cc1ccc2nc(-c3ccc(O)cc3)c(Nc3ccc4c(c3)OCO4)n2c1` the value was “inactive”. With `COc1ccccc1NC(=O)c1oc2ccccc2c1NC(=O)C(C)C`, the Potency result is “inactive”.

`CCc1ccc(NC(=O)CN2CCSc3ccc(S(=O)(=O)N4CCCC4)cc32)cc1`: the Potency result is “inactive”. For `CCCNC(=O)c1ccc2c(c1)ncn2-c1ccc(C)cc1C` the value was “inactive”. Regarding `COc1cc(Nc2nc(-c3ccc(OC)c(OC)c3)nc3ccccc23)cc(OC)c1`, the Potency result was “inactive”. The entry for `O=C(COc1ccc(Cl)cc1)N(Cc1ccco1)Cc1ccco1` is “inactive”; for `O=C(/C=C/c1cn(CC(O)CN2CCc3ccccc32)c2ccccc12)c1ccc(Br)cc1` (stereo unspecified) it is “inactive”; for `Cc1ccccc1CNC(=O)C(=O)NCC(c1cccs1)S(=O)(=O)c1cccs1` (stereo unspecified) it is “inactive”. Take `CCCN(CCC)CCNC(=O)c1ccc2c(c1)NC(=O)C(CS(=O)(=O)Cc1cccc(Br)c1)N2` (stereo unspecified): the Potency entry is “inactive”. `O=C(Cn1cc(SCc2cccc(Cl)c2)c2ccccc21)N1CCCCC1`: the Potency result was “inactive”.

Regarding `COc1ccc(CNC(=O)COCc2cc(-c3cccs3)on2)cc1OC`, the Potency entry is “inactive”. The entry for `COc1ccc(C2=CC(c3ccccc3Cl)n3nc(-c4ccc(Cl)cc4)nc3N2)cc1` (stereo unspecified) is “inactive”; for `Cc1ccc(C(=O)N2c3ncnn3C3(CCCCC3)[C@@H]3CCCC[C@@H]32)cc1` it is “inactive”; for `O=C(CCn1c(=O)c2ccccc2n(Cc2ccc(Cl)cc2)c1=O)NCc1ccc2c(c1)OCO2` it is “inactive”.
